High-throughput results: PubChem, National Center for Advancing Translational Sciences (NCATS)
Many of the other results were omitted from the sample, so hits are more common in it than they were.
FBPA Giardia inh: inhibitors of Giardia lamblia fructose-1,6-bisphosphate aldolase. A8B2U2. purified Giardia FBPA. Potency, µM (top dose mostly 59.6 µM), without a hit: top-dose activity, negative = inhibition, hits mostly inhibitors. 290,000 tested, 0.71% active. AID 2451; note: potency is the fitted concentration of half-maximal effect; % is set by controls: 0 for no effect and ±100 for the full control effect; nearly all actives have a fitted effect of over 55% in size
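Giardia FBPA (40 nM reagent) was preincubated 10 min at RT with compound (up to 57.5 uM final), then substrate plus GAPDH/TPI/NAD/arsenate coupling system with diaphorase/resazurin was added; resorufin fluorescence (525/598 nm) was read after 20 min.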
LmPK inhibitor: blocks Leishmania mexicana pyruvate kinase activity; purified LmPK, Kinase-Glo ATP luminescence, 1 h; Potency, µM (top dose mostly 57.5 µM), for inactives: at the top dose activity change, negative = inhibition, actives largely listed as inhibitors; 290,000 tested, 0.37% active; AID 1721; Q27686; note: potency is the fitted concentration of half-maximal effect; % is set by controls: 0 for no effect and ±100 for the full control effect
Target sequence (Q27686 whole entry, looked up): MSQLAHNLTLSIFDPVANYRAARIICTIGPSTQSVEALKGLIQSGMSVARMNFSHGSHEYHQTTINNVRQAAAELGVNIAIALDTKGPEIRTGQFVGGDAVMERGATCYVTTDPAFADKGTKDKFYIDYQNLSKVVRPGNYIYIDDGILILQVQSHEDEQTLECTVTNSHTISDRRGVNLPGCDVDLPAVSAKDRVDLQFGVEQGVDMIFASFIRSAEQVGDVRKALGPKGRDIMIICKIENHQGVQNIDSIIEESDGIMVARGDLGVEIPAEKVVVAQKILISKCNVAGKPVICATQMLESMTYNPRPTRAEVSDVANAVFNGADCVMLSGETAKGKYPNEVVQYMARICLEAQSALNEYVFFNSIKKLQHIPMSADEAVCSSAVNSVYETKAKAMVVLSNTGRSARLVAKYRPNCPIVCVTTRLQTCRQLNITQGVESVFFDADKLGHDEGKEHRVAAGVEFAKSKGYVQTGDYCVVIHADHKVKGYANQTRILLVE
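Kinase-Glo luminescence read after 1 h RT reaction of 0.1 nM LmPK with 0.5 mM PEP and 0.1 mM ADP. Activity scaled between uninhibited and enzyme-free controls.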
Cycloheximide cs: counter-screen hit for Shiga toxin inhibitors, cycloheximide | max response, % | cell reporter, cycloheximide protein synthesis inhibition counterscreen | AID 2314 | 300,000 tested, 12% active; in the data active = max response mostly above about 13%, no sharp cut-off; inactive = mostly below about 14%; note: read at 38.3 µM for the half of the compounds with a filed dose; 0% is about no effect
TbPYK inhibitor: blocks Trypanosoma brucei pyruvate kinase. 410,000 tested, 0.12% active. AID 624173. Potency, µM (series often up to 76.8 µM), without a hit: at the top dose activity, negative = inhibition, usual class: inhibitors. Q57TT1. TbPYK enzyme, Kinase-Glo Plus ATP luminescence, 45 min; note: potency is the fitted concentration of half-maximal effect; % is set by controls: 0 for no effect and ±100 for the full control effect; nearly all actives have a fitted effect of over 50% in size
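Luminescent Kinase-Glo Plus end-point after 45 min room-temperature reaction of T. brucei pyruvate kinase started with 130 uM ADP (final). Buffer TEA 50 mM pH 7.2 with KCl, MgCl2, BSA, Tween-20; titration-based qHTS with fitted concentration-effect curves.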
Shiga inhibitor: inhibitors of Shiga toxin in Vero cells; 290,000 tested, 9.2% active; inhibition, % at 38.7 µM; Vero cells, Shiga toxin protein synthesis inhibition reporter; in the data active = inhibition mostly above about 28%, no sharp cut-off; inactive = mostly below about 43%; note: 0% is about no effect
Sm TGR block: inhibitors of Schistosoma mansoni thioredoxin glutathione reductase; purified TGR, DTNB reduction, TNB absorbance 405 nm; Potency, µM (top dose mostly 114 µM), without a hit: at the highest dose activity change, negative = inhibition, most hits filed as inhibitors; 360,000 tested, 3% active; AID 485364; note: potency is the fitted concentration of half-maximal effect; % is set by controls: 0 for no effect and ±100 for the full control effect; nearly all actives have a fitted effect of over 60% in size
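Kinetic colorimetric format: TGR-catalysed, NADPH-driven DTNB reduction monitored via TNB absorbance. Enzyme dispensed at 20 nM; compound exposure 15 min at room temperature before reaction start.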
The depositor's hits bear a star; ? = inconclusive; . = no result given; [ ] = dose if it differs, or a comment. Unless noted, calls come from the whole dose curve; as a rule, active = well fitted curve in the direction sought with a large enough effect; inconclusive = small, poorly fitted or top-dose-only effect, or another doubt; inactive = no such curve, though single readings can be large; an effect the other way counts as inactive or inconclusive.

SMILES | FBPA Giardia inh | LmPK inhibitor | Cycloheximide cs | TbPYK inhibitor | Shiga inhibitor | Sm TGR block
COC(=O)c1ccc(NC(=O)CSc2nccn2CCc2ccccc2)cc1 | 0% | 4% | 44* | 1% | 88 | 3%
COC(=O)c1sc(NC(=O)COc2cccc3ccccc23)nc1C | 6% | 2% | -2 | 3% | -15 | -16%
CC(=O)Nc1ccc(N=NN2CCOCC2)cc1 | -2% | -1% | 46* | -17% | 73* | 8.9µM*
Cc1ccc(NC(=O)Cn2cc(C(=O)C3CC3)c3ccccc32)c(C)c1 | 4% | 2% | 33* | -12% | 36* | 1%
COc1ccc(Cn2c(C(=O)O)c(CNCCc3ccccc3Cl)c3ccc(C)cc32)cc1 | . | . | . | 4% | . | 4%
Cc1ccc(OCc2nc(-c3ccccc3)no2)c(C)c1 | 0% | -8% | 36* | -7% | 98* | -25%
O=C(c1cc(S(=O)(=O)N2CCOCC2)ccc1F)N1CCCc2ccccc21 | 4% | 0% | 22* | 14% | 27 | -2%
CCc1ccc(NC(=O)c2cc(C)on2)cc1 | 0% | -13% | 28* | -2% | 51* | -25%
Cc1nn(CCCC(=O)NCCc2ccccc2)c(=O)c2nccn12 | 5% | -6% | 7 | -4% | 15* | 4%
O=C(CN1C(=O)COc2ccc(S(=O)(=O)NC3CCCC3)cc21)Nc1ccc(Cl)cc1 | . | . | . | -3% | . | 7%
CCOC(=O)c1ccc(NC(=O)[C@@H](NC(N)=O)C(C)C)cc1 | -2% | 2% | -2 | 6% | -5 | 1%
NC1=NC(=O)C2(COC(c3cccnc3)OC2)S1 (configuration not stated) | 2% | 9% | 2 | -13% | -10 | 38%
O=C1CC(c2ccc(F)cc2)C(n2cncn2)C(O)=C1C1NCCc2ccccc21 (configuration not stated) | -3% | 1% | -1 | 5% | -14 | -1%
COc1ccc2nc(SCC(=O)NC(C)c3ccccc3)[nH]c2c1 (configuration not stated) | . | . | . | 0% | . | -13%
C=CCS(=O)(=O)c1nc2ccccc2s1 | -2% | -8% | 44* | 0% | 21 | 14µM*
C/C(=N\NC(=O)c1ccco1)c1cc(Cl)sc1Cl | . | -9% | 25* | 3% | 71* | -24%
COc1ccc(CCCc2n[nH]c(=S)o2)cc1 | -13% | -4% | 2 | ? | -7 | 0%
CCOc1ccc(C(C)=O)cc1COC(=O)C1=COCCO1 | 19% | 2% | -1 | 0% | 21 | 28µM*
c1ccc(-c2ccccc2OCCCN2CCOCC2)cc1 | 13% | 1% | 28* | -8% | 21 | .
O=C1/C(=C/c2ccc(N3CCCC3)cc2)NC(=S)N1C1CC1 | 0% | -1% | 19 | -19% | 24 | -15%
Cc1ccc(S(=O)(=O)N2CCCCC2)cc1NC(=O)Nc1ccc(Cl)cc1Cl | 2% | 0% | -1 | 5% | -15 | -4%
CC(=O)c1ccc(C(=O)N2CCCC(C(=O)c3ccc(Cl)cc3)C2)s1 (configuration not stated) | . | -4% | -3 | 2% | -8 | 0%
COC(=O)c1cc2oc3ccccc3c2n1CC(=O)Nc1ccc(F)c(Cl)c1 | . | . | . | 0% | . | -1%
Cc1ccc(S(=O)(=O)c2nc(-c3ccccc3F)oc2N2CCCCC2)cc1 | . | . | . | 2% | . | 45µM*
O=C(c1ccc2ncsc2c1)N1CCN(c2ccccc2Cl)CC1 | 0% | 0% | 20* | 0% | 105* | -12%
SMILES | FBPA Giardia inh | LmPK inhibitor | Cycloheximide cs | TbPYK inhibitor | Shiga inhibitor | Sm TGR block
COCCCNC(=O)COC(=O)c1ccc(-c2nc3ccccc3s2)s1 | 3% | -8% | 47* | 1% | 76* | 0%
Cc1nc2ccc(NC(=O)NCc3ccco3)cc2s1 | -2% | -4% | 43* | -2% | 56* | 8%
CC(=O)c1ccccc1NS(=O)(=O)c1cc2c(cc1C)NC(=O)CO2 | . | . | . | -6%[15.4 µM] | . | 5%
CC(C)c1ccc(-c2nnc(N)s2)cc1 | 6% | -8% | 66* | -14% | 54* | -2%
COc1ccc(Nc2ccc(OC)cc2)cc1 | ? | -12% | 46* | 8% | 87* | 40µM*
Cc1cc(C)cc(OCc2cc(=O)n3c4c(sc3n2)CCCC4)c1 | . | . | . | 1% | . | 3%
Cc1[nH]n(C(N)=S)c(=O)c1N=Nc1cccc(C(F)(F)F)c1 | 24% | 3% | 17 | 0% | 32* | -1%
O=C(CN1C(=O)CC(c2ccccc2)Sc2ccccc21)Nc1cccc(Cl)c1 (configuration not stated) | . | . | . | -2% | . | -1%
Cc1ccccc1-n1c(-c2ccncc2)n[nH]c1=S | ? | 32µM* | -3 | ? | -6 | 9%
O=C(CCCN1C(=O)CCC1=O)Nc1ccc2c(c1)OCCO2 | -3% | -3% | 22* | -6% | 92* | 9%
N#CC1=C(N)OC2=C(CN(Cc3ccccc3)C/C2=C\c2cccnc2)C1c1cccnc1 (configuration not stated) | ? | 1% | 7 | 0% | 1 | 22µM*
NC(=O)/C=C\C(=O)Nc1cccc(C(F)(F)F)c1 | 4% | -2% | 13 | -3% | 16 | 3.5µM*
Cc1cccc(-n2c(C)n[nH]c2=S)c1C | ? | ? | 9 | ? | -4 | 2%
O=S(=O)(NCc1nc(-c2ccccc2)no1)c1ccc(F)cc1 | . | -1% | -1 | 4% | 13 | 2%
Cc1cc2ncn(CCOc3ccccc3)c2cc1C | 0% | -4% | 51* | 10% | 102* | -24%
COc1cc(-c2nc(-c3ccc(Br)o3)no2)cc(OC)c1OC | 2% | 8% | 2 | 1% | -1 | 2%
COc1ccc(-c2nc3cc(C)ccn3c2NCc2ccc3c(c2)OCO3)cc1 | -9% | 1% | 27* | 0% | 133* | -30%
CC[n+]1c(C=C2C=C(C)OC(C)=C2)sc2ccccc21 | -4% | 4% | 5 | 1% | -8 | 2%
COc1ccc(CNC(=O)CCNS(=O)(=O)c2ccc3c(c2)CCCC(=O)N3)cc1 | . | . | . | 8% | . | -1%
COc1ccc(C(=O)C[n+]2cccc(Br)c2)cc1 | -3% | 0% | 9.7* | -5% | 33 | -2%
CCOC(=O)COc1cc(C)c(Cl)cc1C(=O)c1ccn2nc(-c3ccc(OC)cc3)cc2n1 | . | . | . | -2% | . | -2%
Oc1[nH]c2ccccc2c1N=Nc1ccccc1 | 4% | -11% | 44* | -13% | 104* | -3%
Cc1ccc(Cl)cc1NC(=S)N/N=C/c1cccc2ccccc12 | 4% | 5% | 2 | 2% | 12 | 23%
CCOc1ccccc1OCCCOc1ccc(C)cc1Cl | 2% | -8% | 23* | -8% | 62* | 5%
Oc1c(Cl)cc(CN2CCCCC2)c2cccnc12 | ? | -2% | -1 | . | -6 | 4.5µM*
Cc1ccc(S(=O)(=O)N2CCCC2)cc1C(=O)NCc1ccccc1CN1CCCC1 | . | . | . | 4% | . | -14%
COc1ccc2sc(NC(=O)NC(=O)c3c(Cl)cccc3Cl)nc2c1 | -15% | -2% | 19* | -2% | 38 | -1%
